PubChem BioAssay (NCI)
Compounds without any hit were thinned out: in the full panel of roughly 79,000, 15% have a hit. Calls of active or inactive are those of the source. No stated cut-off is given here; in the data, active means growth inhibition above about 70%; inactive means the rest.

Experiment: NCI Yeast Anticancer Drug Screen. Data for the mec2-1 strain (AID 157)
Conditions: S. cerevisiae mec2-1 strain, stronger effect = higher value
Method: Growth inhibition of yeast strains with defined genetic alterations is measured as a screen for potential anti-cancer activity. Selected strains with alterations in DNA damage repair or cell cycle control were exposed to compounds and growth inhibition was measured relative to vehicle treated controls. The strain used in this assay is mec2-1

[1] = at 5.0 µM (retest, dose inferred, filed as 0.5)
[2] = at 50.0 µM (retest, dose inferred, filed as 5.0)

Structure (SMILES) | growth inhibition [1] | growth inhibition [2] | growth inhibition (at 50.0 µM)
O=C(O)c1ccc(N=CC2CO2)cc1 (configuration not stated) | 44% (inactive) | 64% (inactive) | 0.45% (inactive)
Cc1c(O)c(Br)c(C)c(O)c1Br (tested in a mixture with another compound) | 21% (inactive) | 69% (inactive) | 49.8% (inactive)
CCC(C)NCCNc1cc(OC)cc2cccnc12 (configuration not stated) | 1% (inactive) | 0% (inactive) | 27% (inactive)
Clc1ccc(C2=CCN3CC=C(c4ccc(Cl)cc4)C23)cc1 | 1% (inactive) | 42% (inactive) | 99.9% (active)
Nc1ccc(-c2nc3ccccc3s2)cc1I | 20% (inactive) | 74% (active) | 89.1% (active)
Cc1ccc2ccc(C(Nc3ccccc3)c3ccncc3)c(O)c2n1 (configuration not stated) | -2% (inactive) | 95% (active) | 82.8% (active)
CCOC(=O)C(=N\Nc1cccc(C)c1C)/C(C)=N\NC(N)=S | 9% (inactive) | 56% (inactive) | 38.2% (inactive)
O=C1OC(=O)C2C1C1(c3ccccc3)OC2(c2ccccc2)c2c(Br)c(Br)c(Br)c(Br)c21 (configuration not stated) | 25% (inactive) | 100% (active) | 99.4% (active)
CCCCCCCN(CCCCCCC)CC(O)Cc1cc2c(c3ccccc13)CCCC2 (configuration not stated) | 17% (inactive) | 98% (active) | 94.7% (active)
CC1CC2(C)ON=C(c3ccccc3)N2c2ccccc2S1 (configuration not stated) | -4% (inactive) | 93% (active) | 90% (active)
S=c1c2cn[nH]c2nc2scc(-c3ccc(Cl)cc3)n12 | -29% (inactive) | 97% (active) | 49.7% (inactive)
CCC1(CC)COC(C)(C(=O)O)OC1 | -50% (inactive) | -62% (inactive) | 11.1% (inactive)
N#CC#Cc1cccc(C#CC#N)c1 | 99% (active) | 99% (active) | 98.9% (active)
C=C1C(O)C2(O)OCC34C(CC5C(C)=CC(=O)C(O)C5(C)C23)OC(=O)C(OC(=O)C/C=C/CCCCCCCC)C14 (configuration not stated) | 87% (active) | 99% (active) | 93% (active)
